# Laboratory results as given in the supplement of paper PMC10981050.
# Values joined by “and” are separate entries in the source; they are usually repeats but may differ in a detail not shown here. Equal entries are not always repeated.
# Legend:
# Assay in all cases: cell viability relative to vehicle control; higher = less cytotoxic
# Conditions in all cases: 10 µM
# K562 = test system: K562
# Method in brief: (§1)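 Mutant clones made by CRISPR editing and their isogenic wild-type counterparts, from four leukaemia lines, were exposed to a single 10 µM dose of each library compound for 48 h. The supernatant was then removed and CellTiter-Glo luminescence was read. Viability was reported as percent of the on-plate vehicle control.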
# MARIMO = test system: MARIMO
# Method in brief: as §1
# MOLM14 = test system: MOLM14
# Method in brief: as §1
# OCI-AML2 = test system: OCI-AML2
# Method in brief: as §1
Structure (SMILES),cell viability (K562; SRSF2 genotype: SRSF2 P95H/wt),cell viability (K562; SRSF2 genotype: SRSF2 wt/wt),cell viability (MARIMO; SRSF2 genotype: SRSF2 P95H/wt),cell viability (MARIMO; SRSF2 genotype: SRSF2 wt/wt),cell viability (MOLM14; SRSF2 genotype: SRSF2 P95H/wt),cell viability (MOLM14; SRSF2 genotype: SRSF2 wt/wt),cell viability (OCI-AML2; SRSF2 genotype: P95H/wt),cell viability (OCI-AML2; SRSF2 genotype: wt/wt)
CN1CCN(C(=O)c2cc3cc(Cl)ccc3[nH]2)CC1,99% and 97.5%,98.6%,100%,98.7%,92.6%,99.3%,109%,96.6%
Cc1[nH]nc2ccc(-c3cncc(OC[C@@H](N)Cc4ccccc4)c3)cc12,31.9% and 28.5%,26.3%,7.82%,5.76%,0.2%,0.05%,0.26%,6.55%
COc1cc2c(Oc3ccc(NC(=O)C4(C(=O)Nc5ccc(F)cc5)CC4)cc3F)ccnc2cc1OCCCN1CCOCC1,0.8% and 0.64%,0.55%,17.8%,12.1%,0.21%,0.34%,0.22%,1.03%
Cc1nc(=O)c2cc(CN(C)c3ccc(C(=O)N[C@@H](CCC(=O)O)C(=O)O)s3)ccc2[nH]1 [Raltitrexed (Tomudex)],94.9% and 108%,58.7%,94.3%,105%,104%,80.6%,106%,118%
CC(C(=O)O)c1cccc(Oc2ccccc2)c1 (stereo not drawn) [Fenoprofen calcium hydrate],95.1% and 104%,99.4%,103%,101%,95.1%,102%,106%,103%
O=C(NCc1ccncc1)C12CC3CC(C1)CC(c1ccc(Cl)cc1)(C3)C2,73.1% and 84.6%,72.3%,75.4%,74.2%,61%,57.4%,64.5%,55.1%
COc1cccc(-c2cc(=O)c3ccccc3o2)c1N,95.9% and 95.1%,95.6%,69.9%,61.9%,99.5%,109%,73.1%,58%
COC(=O)Nc1nc2cc(C(=O)c3ccc(F)cc3)ccc2[nH]1 [Flubendazole (Flutelmium)],18.9% and 30.8%,27.6%,9.3%,12%,8.51%,43.1%,6.97%,11%
C[n+]1c2ccccc2nc2ccccc21 [Phenazine methosulfate],6.28% and 2.85%,13.5%,4.9%,8.06%,2.87%,1.78%,2.71%,4.56%
N#Cc1c(O)c2c(-c3ccc(-c4ccccc4O)cc3)csc2[nH]c1=O,102% and 100%,103%,99.1%,103%,104%,99%,93.1%,101%
COc1cc(Nc2ncc(F)c(Nc3ccc4c(n3)NC(=O)C(C)(C)O4)n2)cc(OC)c1OC [R406(free base)],95% and 101%,104%,72.2%,85.1%,25.2%,16%,42.1%,56.3%
Nc1nc2ccc(OC(F)(F)F)cc2s1 [Riluzole (Rilutek)],94.3% and 96.3%,88.4%,94%,90.6%,81.8%,98.6%,103%,94.8%
COCCOc1nc(-c2ccc(Cl)c(Cl)c2)n(-c2ccc(NC(=O)CCl)cc2)n1 [MI-2 (MALT1 inhibitor)],16% and 8.54%,6.61%,0.5%,0.7%,0.48%,0.53%,0.42%,0.46%
C[C@H](NC(=O)C(=O)Nc1ccccc1C(C)(C)C)C(=O)N[C@@H](CC(=O)O)C(=O)COc1c(F)c(F)cc(F)c1F,106% and 107%,108%,111%,107%,90.2%,101%,111%,106%
CC(C)(C)C(=O)N1N=CC[C@H]1c1ccccc1,101% and 98.4%,104%,107%,108%,95.5%,103%,97.2%,103%
Cc1ccc(C(C)C)c(O)c1 [Thymol],96.2% and 91.7%,99%,97.9%,102%,97.1%,105%,98.3%,101%
CCC/C=C1\OC(=O)C2=C1CCC=C2 [Ligustilide],84.1% and 83.7%,85.5%,60.9%,65.6%,52.7%,49.4%,64.8%,63.9%
C[S+]([O-])c1ccc(-c2nc(-c3ccc(F)cc3)c(-c3ccncc3)[nH]2)cc1 (stereo not drawn),96.3% and 94.8%,88.4%,110%,113%,109%,99.9%,109%,102%
CN(C)C(=O)/C(C#N)=C/c1ccc(-c2nc3cnc4[nH]ccc4c3n2C2CCCCC2)o1,99.3% and 98.8%,98.6%,80.9%,89.3%,49.5%,71%,71.5%,71.5%
CO/N=C(\C(=O)N[C@@H]1C(=O)N2C(C(=O)O)=CCS[C@H]12)c1csc(N)n1 [Ceftizoxime],99.2% and 101%,110%,96.1%,98.9%,104%,103%,111%,98.5%
CS(=O)(=O)c1ccc(-c2cnc(N)c(C(=O)Nc3ccccc3)n2)cc1,108% and 109%,116%,113%,110%,109%,110%,98.9%,91.7%
